PME-1 inh: blocks human protein phosphatase methylesterase 1; Q9Y570; inhibition, % at 5.9 µM; recombinant PME-1, FP-Rh probe fluorescence polarization; AID 2130; 0.53% of 320,000 active;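 active means inhibition above the campaign mean of all compounds plus 3 SD, cut at about 26% in these data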;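 further: competitive labeling of PME-1 active site by serine hydrolase directed probe; 0% = PME-1 with DMSO and 100% = wells lacking PME-1 enzyme; inhibitors block probe labeling so polarization falls and inhibition rises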
Target sequence (Q9Y570 whole entry, looked up): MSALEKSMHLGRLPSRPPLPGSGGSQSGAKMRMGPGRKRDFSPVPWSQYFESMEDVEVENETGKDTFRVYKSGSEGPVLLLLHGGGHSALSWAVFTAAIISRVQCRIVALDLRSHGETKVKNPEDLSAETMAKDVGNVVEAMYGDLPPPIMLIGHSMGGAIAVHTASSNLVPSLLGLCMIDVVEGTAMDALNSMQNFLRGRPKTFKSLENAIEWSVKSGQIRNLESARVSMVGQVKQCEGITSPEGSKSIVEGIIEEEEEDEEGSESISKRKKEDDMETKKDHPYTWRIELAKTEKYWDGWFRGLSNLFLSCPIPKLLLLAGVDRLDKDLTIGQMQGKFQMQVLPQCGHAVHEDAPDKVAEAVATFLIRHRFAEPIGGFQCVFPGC
pPAFAH inh: inhibitors of human plasma PAF acetylhydrolase (pPAFAH). 1.5% of 330,000 active. recombinant pPAFAH, FP-rhodamine probe fluorescence polarization. Q13093. inhibition, % at 3.39 µM. AID 463082;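 active means inhibition above the mean inhibition across the screen plus 3 SD, cut at about 25% in these data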;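 further: inhibitors block binding of the rhodamine activity-based probe so polarization drops; 0% = enzyme with DMSO and 100% = wells lacking pPAFAH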
Fam108B counter: blocks mouse Fam108B hydrolase in RBBP9 counter-screen; recombinant Fam108B, FP-Rh probe fluorescence polarization; inhibition, % at 9.51 µM; 0.33% of 300,000 active;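 active means inhibition above the screen mean inhibition plus 3 SD, computed separately per campaign, cut at about 18% in these data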;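 further: inhibitors lower polarization as less probe binds the enzyme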
PAD4 inh: inhibitors of human PAD4; Q9UM07; recombinant PAD4, RCA probe fluorescence polarization; inhibition, % at 6.36 µM; 0.41% of 330,000 active; AID 485272;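 active means percent inhibition above a cutoff equal to the mean of all tested compounds plus 3 SD, cut at about 15% in these data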;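 further: 0% = PAD4 with RCA probe and DMSO and 100% = probe without PAD4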
GSTO1 inh: counter-screen for RBBP9 inhibitors: inhibitors of human GSTO1; P78417; recombinant GSTO1, activity-based probe fluorescence polarization; inhibition, % at 5.96 µM; 1.1% of 300,000 active; AID 1974;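 active means inhibition above the campaign mean inhibition plus 3 SD, cut at about 35% in these data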;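 further: 0% = GSTO1-1 with DMSO and 100% = wells lacking GSTO1-1 enzyme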
Target sequence (P78417 whole entry, looked up): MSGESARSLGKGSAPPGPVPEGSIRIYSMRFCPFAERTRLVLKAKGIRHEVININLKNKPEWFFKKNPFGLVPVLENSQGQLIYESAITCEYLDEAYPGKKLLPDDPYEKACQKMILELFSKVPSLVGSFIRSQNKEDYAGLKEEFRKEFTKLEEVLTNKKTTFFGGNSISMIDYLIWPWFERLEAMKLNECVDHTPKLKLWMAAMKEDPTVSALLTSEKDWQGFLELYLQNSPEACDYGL
Fam108b confirm: confirmation of mouse Fam108b serine hydrolase inhibitors; shares compounds with Fam108B counter; recombinant Fam108b, FP-Rh probe fluorescence polarization; inhibition, % at 9.51 µM; 44% of 930 active; AID 1978;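 active means inhibition above a limit from the primary screen, the mean over all compounds plus 3 SD, cut at about 19% in these data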;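 further: 0% = median of active Fam108b wells and 100% = catalytically dead S170A mutant; inhibitors free the probe so polarization falls as inhibition rises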
Fam108b inh: mouse ABHD17B inhibition | shares compounds with Fam108B counter | recombinant Fam108b, gel-based ABPP, fluorophosphonate probe | inhibition, % at 20 µM | 44% of 260 active | AID 588649; in the data active means inhibition above about 40%
GSTO1 inh conf: confirmation of human GSTO1 inhibitors; shares compounds with GSTO1 inh; recombinant GSTO1, probe fluorescence polarization; inhibition, % at 5.96 µM; 54% of 2,400 active; AID 2176;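 active means inhibition above the primary screen's cutoff, its mean inhibition plus 3 SD, cut at about 35% in these data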;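 further: loss of polarization as inhibitors block binding of rhodamine sulfonate ester activity probe; 0% = GSTO1 with DMSO and 100% = wells lacking GSTO1 enzyme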
* = called active by the depositor; nt = no result shown. Rows were chosen to be rich in hits. Some 2.3% of all compounds tested hit in one or more screens of this group.

SMILES	PME-1 inh	pPAFAH inh	Fam108B counter	PAD4 inh	GSTO1 inh	Fam108b confirm	GSTO1 inh conf	others
O=C1NN(c2cccc(Br)c2)C(=O)/C1=C/c1ccc(-c2cc([N+](=O)[O-])ccc2O)o1	0	28*	20*	-2	-27	-12	nt
COc1cccc(C2NC(=O)c3sc(=S)n(-c4ccccc4)c3N2)c1 (stereo unspecified)	1	3	-4	4	0	nt	nt
COc1ccc2c(c1)c(C(=O)N/N=C/c1ccc(Br)cc1)c(C)n2C	0	5	0	3	4	nt	nt
CCCc1cc(=O)[nH]c(SCC(=O)Nc2cc(S(=O)(=O)N(CC)c3ccccc3)ccc2Cl)n1	nt	10	nt	-1	nt	nt	nt
CCN(c1ccc(NC(=O)CN2C(=O)NC3(CCOc4ccccc43)C2=O)cc1)C(C)C (stereo unspecified)	2	20	5	3	7	nt	nt
COc1ccc(CN=Cc2[nH]c3ccc(Br)c(Cl)c3c2O)cc1	14	-3	19*	-20	52*	12	2
O=S(=O)(Nc1cc2nc3ccccc3nc2n1Cc1ccccc1)c1ccc(Cl)cc1	53*	14	43*	72*	73*	64*	92*	Fam108b inh=20
COc1ccc(CC(=O)NCC(=O)N/N=C(/C)c2ccco2)cc1	0	3	-5	-5	-6	nt	nt
COC(=O)c1ccc(NC(=O)Cn2nc(C)cc2C)cc1	0	4	-2	-2	7	nt	nt
COc1ccc(-c2oc(NC(=O)CCl)c(C#N)c2-c2ccc(OC)cc2)cc1	42*	21	22*	14	76*	34*	86*	Fam108b inh=20
CCN(CC)c1ccc(/C=C(\C#N)C(N)=S)cc1	2	11	-2	-15	-9	nt	nt
CC(C)Cn1c(N)c(C(=O)NCC2CCCO2)c2nc3ccccc3nc21 (stereo unspecified)	22	13	-6	-11	29	nt	nt
O=C(N/N=C/c1ccc(-c2ccccc2[N+](=O)[O-])o1)c1cccnc1	4	11	4	5	51*	nt	7
C[C@H]1CN=C(N(C)C)N1CC1CCC(C(C)(C)C)CC1 (stereo partly specified)	2	3	2	1	2	nt	nt
CC(=O)c1cc(O)c2ccccc2c1O	39*	26*	31*	4	46*	18	39*
CCN(CC)S(=O)(=O)c1ccc(OC(C)C)c(NC(=O)C2=COCCO2)c1	1	24	-2	-2	-4	nt	nt
Cc1coc2c1C(=O)C(=O)c1c-2ccc2c(C)cccc12	8	56*	19*	-4	97*	15	57*
Cc1[nH][nH]c(=O)c1N=Nc1ccc(S(N)(=O)=O)cc1	3	-3	-3	-2	9	nt	nt
COc1cccc(OCCn2cc(/C=N/NC(=O)c3ccncc3)c3ccccc32)c1	25	13	25*	5	-10	2	nt
O=C(O)C1Nc2ccc(OC(F)(F)F)cc2C2C=CCC12 (stereo unspecified)	6	61*	22*	1	48*	4	19
COc1ccccc1N(Cc1cc(=O)[nH]c2ccccc12)C(C)=O	0	4	3	-1	2	nt	nt
CC(C)C(=O)NC(c1cccc([N+](=O)[O-])c1)c1ccc2cccnc2c1O (stereo unspecified)	1	14	-3	0	6	nt	nt
CN(C)c1cc(N/N=C\c2ccccc2)nc(N(C)C)n1	4	7	1	-6	7	nt	nt
C=CCc1cccc(Cl)c1OCCCNC1CCCC1	7	3	2	-1	7	nt	nt
COc1ccc(/C=C/c2ccncc2)cc1	-2	4	2	1	-3	nt	nt
SMILES	PME-1 inh	pPAFAH inh	Fam108B counter	PAD4 inh	GSTO1 inh	Fam108b confirm	GSTO1 inh conf	others
Cc1c2cc(O)c(=O)cc-2oc2cc(O)c(O)cc12	113*	78*	114*	65*	96*	138*	107*	Fam108b inh=0
CCOC(=O)c1cc(CC)sc1NC(=O)COC	-4	10	1	2	-5	nt	nt
CN(c1ccccc1)c1nc(N)c([N+](=O)[O-])c(N2CCCCC2)n1	4	7	-2	1	2	nt	nt
CN1C(=O)/C(=C/c2ccc(-c3ccccc3[N+](=O)[O-])o2)SC1=Nc1ccc(Cl)c(C(=O)O)c1	12	29*	30*	12	72*	11	79*
COc1ccc(CN2C=C3C(=O)C(C)(OC(=O)CCc4ccccc4)C(=O)C=C3C=C2c2ccc(C#N)cc2)cc1 (stereo unspecified)	10	8	9	-10	19	nt	nt
Oc1ccc(N=Cc2ccc(OCc3ccccc3)cc2)cc1	27*	24	20*	6	86*	0	7
O=C(Nc1cccc(-c2csc(Nc3cccc(C(F)(F)F)c3)n2)c1)c1cc([N+](=O)[O-])cc(C(F)(F)F)c1	2	1	19*	-2	-1	2	nt
Cc1ccc(NC(=O)COC(=O)c2ccc(CN3CCCC3=O)cc2)c(Cl)c1	1	10	nt	1	nt	nt	nt
Cc1cc(NN=Cc2c(O)ccc3ccccc23)nc(-c2ccccc2O)n1	nt	nt	nt	nt	nt	nt	nt	Fam108b inh=95*
O=C(CCCN1C(=O)c2cccc3cccc(c23)C1=O)NCc1cccs1	1	0	22*	-2	4	27*	nt
CCN(CC)c1ccc(C2Nc3cccc4cccc(c34)N2)c(O)c1	47*	-2	51*	-4	30	53*	nt	Fam108b inh=90*
COc1cc(CNc2ccc(N3CCCCC3)cc2)ccc1OCC(=O)NC(C)(C)C	-4	18	2	-9	47*	nt	5
COc1cc(/C=N/NC(N)=O)ccc1OCC(=O)Nc1cc(C)c(C)cc1Br	1	0	-4	-3	-3	nt	nt
COC(=O)CCCC1=CC2=C(c3ccccc3)C(=O)C(C)(OC(=O)C3CCCC3)C(=O)C2=CN1Cc1ccc(OC)cc1 (stereo unspecified)	0	6	4	-3	41*	nt	10
CC(=O)C1C(c2ccc([N+](=O)[O-])cc2)c2c(noc2C)CC1(C)O (stereo unspecified)	2	1	2	2	5	nt	nt
O=C(CCl)Nc1nc(-c2ccco2)c(-c2ccco2)s1	-7	22	19*	3	88*	7	88*
CC(C)(C)c1nc2scc(-c3ccc(Br)cc3)c2c(=O)o1	-6	1	27*	0	1	29*	nt
O=C(NC1CCCCC1)c1sc(=S)n2c1[nH]c(=O)c1ccccc12	20	32*	35*	-1	-136	32*	nt	Fam108b inh=85*
Cc1c(C(=O)Nc2cccc(N(C)S(C)(=O)=O)c2)cccc1[N+](=O)[O-]	-2	9	5	-5	13	nt	nt
CCOc1cc(/C=C2\C(=O)N(c3ccc(C(N)=O)cc3)N=C2C)ccc1OC(=O)c1cccs1	9	4	20*	27*	73*	8	nt
